Screens (PubChem BioAssay)
The list is not random: actives were taken first. Their share in the collection is about 1.2%.
KCNH2 3.1 inh – KCNH2 3.1 (human) potassium channel inhibition | hit rate 0.95% among 340,000 | U2OS KCNH2 3.1, thallium flux FluxOr; active compounds read low | AID 720553 | activity change, % (tested at about 1.8 µM);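 active = maximum activity change below -70%; inconclusive = maximum activity change from -70% to -50%; inactive = maximum activity change above -50%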;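 note: thallium influx rate constant from kinetic fluorescence after stimulation buffer; % is set by controls: 0 for no effect and ±100 for the full control effect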
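We transduce U2OS cells with the mutant 3.1 virus, culture them overnight, load FluxOr with Red40 quencher for 45 min, then add stimulation buffer and read kinetically for 2 min to derive a normalized rate constant.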
hERG WT inh – blocks the wildtype human KCNH2 potassium channel; hit rate 0.37% among 340,000; activity change, % at 1.84 µM; Q12809; U2OS, BacMam KCNH2, thallium flux FluxOr; active compounds read low;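 active = maximum activity change below -70%; inconclusive = maximum activity change between -70% and -50%; inactive = maximum activity change above -50%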; note: % is set by controls: 0 for no effect and ±100 for the full control effect
Target sequence (Q12809 whole entry, looked up): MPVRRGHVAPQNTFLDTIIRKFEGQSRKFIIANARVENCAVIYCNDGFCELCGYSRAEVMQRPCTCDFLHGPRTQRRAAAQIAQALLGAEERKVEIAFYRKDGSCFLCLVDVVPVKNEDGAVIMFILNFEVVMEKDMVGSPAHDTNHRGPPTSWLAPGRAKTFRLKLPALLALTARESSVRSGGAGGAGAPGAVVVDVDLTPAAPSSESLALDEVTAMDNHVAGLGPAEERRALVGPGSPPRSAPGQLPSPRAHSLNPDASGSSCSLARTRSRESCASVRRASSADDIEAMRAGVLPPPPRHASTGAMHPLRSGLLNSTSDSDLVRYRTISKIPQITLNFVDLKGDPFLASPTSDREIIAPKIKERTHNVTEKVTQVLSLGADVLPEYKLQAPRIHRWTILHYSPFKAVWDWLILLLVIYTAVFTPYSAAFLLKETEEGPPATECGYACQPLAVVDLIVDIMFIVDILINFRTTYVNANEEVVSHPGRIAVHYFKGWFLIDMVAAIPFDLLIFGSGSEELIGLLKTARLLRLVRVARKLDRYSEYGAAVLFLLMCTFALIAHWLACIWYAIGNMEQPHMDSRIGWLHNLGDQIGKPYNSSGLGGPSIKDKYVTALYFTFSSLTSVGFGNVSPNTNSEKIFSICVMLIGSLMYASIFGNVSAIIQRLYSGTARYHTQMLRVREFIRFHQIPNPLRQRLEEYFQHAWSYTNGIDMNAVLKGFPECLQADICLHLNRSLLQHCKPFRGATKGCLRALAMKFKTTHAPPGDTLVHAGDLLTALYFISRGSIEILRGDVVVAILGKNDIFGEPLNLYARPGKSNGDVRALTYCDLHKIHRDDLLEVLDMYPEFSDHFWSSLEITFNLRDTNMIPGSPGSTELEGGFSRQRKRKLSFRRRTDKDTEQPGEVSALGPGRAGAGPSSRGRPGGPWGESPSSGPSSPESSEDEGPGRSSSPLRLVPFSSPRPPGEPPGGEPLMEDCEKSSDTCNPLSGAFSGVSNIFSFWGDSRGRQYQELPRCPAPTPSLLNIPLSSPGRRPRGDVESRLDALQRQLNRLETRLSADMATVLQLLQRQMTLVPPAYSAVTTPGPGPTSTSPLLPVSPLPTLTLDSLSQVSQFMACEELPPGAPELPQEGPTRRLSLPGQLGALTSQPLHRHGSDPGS
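U2OS cells transduced with wild-type KCNH2 virus are loaded with FluxOr dye for 45 min, and thallium flux is measured in kinetic reads before and after stimulation buffer. Rate constants are normalized to DMSO controls.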
TRPV1 ag – human TRPV1 agonism. activation, % at 8.33 µM. Q8NER1. hit rate 0.19% among 320,000. AID 540275. TRPV1-expressing cells, Fluo-8 calcium influx, agonist mode; in the data active = activation above about 80%; inconclusive = between about 30% and that limit; note: 0% is about no effect
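Fluo-8 calcium influx in TRPV1-expressing cells, kinetic read (ex 480/em 520 nm). Compound added and read 3 min for agonist activity, followed by capsaicin at EC20 final and 2 min further read for enhancement.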
TRPV1 PAM – human TRPV1 potentiation | potentiation, % at 8.33 µM | AID 540277 | hit rate 0.02% among 320,000 | Q8NER1 | TRPV1-expressing cells, Fluo-8 calcium influx, capsaicin EC20 potentiation; in the data active = potentiation above about 80%; inconclusive = between about 30% and that limit; note: 0% is about no effect
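TRPV1-expressing cells were cultured overnight at 35.5C and loaded with Fluo-8 calcium dye for 40 to 90 min at room temperature. After a 10 s baseline, compound was added and calcium influx was read kinetically for 3 min (ex 480/em 520 nm).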
An asterisk follows results filed as active; i = inactive; ? = inconclusive; / = not tested or not shown.

SMILES | KCNH2 3.1 inh | hERG WT inh | TRPV1 ag | TRPV1 PAM
COC(=O)C1C2CC(=O)C(C2)C1C(=O)OC (stereo not drawn) | / | -19 | / | /
COc1ccc(CN2CCOCCOCCOCC2)cc1 | -1 | 8 | 3 | 3
Cc1nc2c(S(=O)(=O)c3ccccc3)cnn2c(C)c1C | 11 | 19 | 2 | 82*
COc1ccc(Br)cc1/C=N/n1c(-c2ccccc2)n[nH]c1=S | -8 | 4 | -6 | 80*
Cc1cccc(NC(=O)c2ccc(NCCc3ccccc3)c([N+](=O)[O-])c2)c1 | -189* | -16 | 4 | 3
CN1C[C@H]2CON(C)[C@H]2C[C@H]1c1cccc(-c2ccccc2)c1 | -1 | 4 | / | /
O=[N+]([O-])c1cc(-c2n[nH]c(-c3ccccc3)n2)cc([N+](=O)[O-])c1 | -78* | 1 | -1 | 0
Cc1cc(C)n(CC(=O)NNC(=O)COc2ccc(Br)cc2F)n1 | 1 | -1 | / | /
C[C@H]1CCCCO[C@@H](CN(C)S(=O)(=O)c2ccc(F)cc2)[C@@H](C)CN([C@@H](C)CO)C(=O)c2cc(NC(=O)Nc3ccc4c(c3)OCO4)ccc2O1 | 5 | -31 | / | /
COc1ccc(-c2cn3c4c(sc3n2)CCCC4)cc1 | / | -6 | 81* | -18
N#Cc1ccc(OCC(=O)N2CCN(c3ccc(C(F)(F)F)cn3)CC2)cc1 | -92* | -41 | 22 | -5
CCOC(=O)C1=C(C)N=C2SC(C)C(=O)N2C1c1ccc(C(=O)OC)cc1 (stereo not drawn) | 19 | 6 | 16 | -7
O=C(Nc1ccc(N2CCN(C(=O)c3ccc(Cl)cc3)CC2)cc1)c1ccc2c(c1)OCCO2 | -79* | 1 | 5 | 9
CSc1ccc(CN2CCC(CO)(Cc3ccc(Cl)cc3)CC2)cc1 | -101* | -33 | 0 | -4
CCOC(=O)c1ccc(N[C@@H]2CCN3C(=O)c4ccccc4[C@@H]3C[C@H]2O)cc1 | -9 | 4 | / | /
CCn1nc(C)cc1C(=O)N1CCCC(Nc2ccc(C(C)C)cc2)C1 (stereo not drawn) | 17 | 24 | 81* | -8
O=C1NC(c2ccccc2)N=C2Oc3ccccc3C=C12 (stereo not drawn) | / | -2 | / | /
CCn1c(CN2CCN(Cc3ccc(C)cc3)C(CCO)C2)nc2ccccc21 (stereo not drawn) | -98* | -25 | 5 | -1
Cc1c(NC2=NC3(CCCCC3)Cc3ccccc32)c(=O)n(C)n1-c1ccccc1 | -194* | -172* | -1 | 5
Cc1ccc(C(=O)Nc2nc(C)c(C(=O)N(C)C)s2)o1 | -14 | -12 | -1 | 12
O=C(Nc1cccc2cccnc12)c1ccc(Br)cc1 | / | / | 14 | 12
Cc1ccc(-n2nc(C(=O)N3CCOCC3)cc2-c2ccc(Cl)cc2)cc1 | ? | -32 | 89* | 1
CCOC(=O)C1(Cc2ccccc2)CCCN(C(=O)COc2ccccc2OC)C1 (stereo not drawn) | 0 | -7 | / | /
Cc1cccc(CN(C)C[C@H]2OCc3cnnn3CCCC(=O)N([C@@H](C)CO)C[C@@H]2C)c1 | -2 | -1 | / | /
S=c1ncc2[nH]c(=S)[nH]c2[nH]1 | 3 | -3 | / | /
SMILES | KCNH2 3.1 inh | hERG WT inh | TRPV1 ag | TRPV1 PAM
O=C(NCCN1CCCC1)c1cccc(Cl)c1 | 30 | 5 | 2 | -1
COc1ccc(CNC(=O)CCC(=O)c2ccc(F)cc2)cc1OC | 0 | 6 | / | /
O=C(NNc1cc(N2CCCC2)nc(N2CCCC2)n1)c1ccc([N+](=O)[O-])cc1 | -90* | -41 | -1 | 5
CC(C)Oc1ccc(C(CCNCc2ccc(O)cc2)c2ccccc2)cc1 (stereo not drawn) | -47 | 21 | 10 | -7
O=c1[nH]c(=O)c2[nH]c(=S)n(-c3ccccc3)c2[nH]1 | -1 | -2 | / | /
O=C(CN1C(=O)CCC1=O)Nc1nc(-c2ccccn2)cs1 | -117* | 4 | 1 | -1
Cc1nc(NC(=S)NC(=O)c2ccco2)sc1C(=O)N(C)C | 3 | -123* | -1 | 2
O=C(N/N=C/c1cc(Br)ccc1O)C(=O)Nc1ccccc1OC(F)(F)C(F)F | 8 | -263* | 6 | 10
CCCN1CCC(=O)N([C@H](CSc2ccccc2)c2ccccc2)CC1 | -94* | -45 | 12 | -3
COc1ccccc1N(C)S(=O)(=O)c1ccc(C(=O)NCC(c2ccco2)N2CCCCC2)cc1 (stereo not drawn) | -94* | 4 | / | /
CC(C)c1csc(CN2CCC(C(=O)Nc3cccc(-c4ccco4)c3)CC2)n1 | -6 | 4 | / | /
CC1(C)C(=O)C=C(N2CCCCC2)c2ccccc21 | 10 | 36 | / | /
COc1ccc(CN2CCC(CO)(CCOc3ccccc3)CC2)c(OC)c1C | ? | -14 | 4 | -20
O=C(NCCCn1ccnc1)Nc1ccc2c(c1)OCO2 | 4 | -112* | 1 | 6
CCCn1ncc(CN2CCC(n3nccc3NC(=O)c3ccccc3OC)CC2)c1C | -95* | ? | 0 | 7
Cc1cc(C)c(CC(=O)c2ccccc2)c(C)c1 | -3 | -14 | / | /
CC(C)N(Cc1nnc(-c2ccc(Cl)cc2)o1)C(=O)c1cc2ccccc2o1 | -91* | -1 | 19 | -9
O=C(C1CCCO1)N1CCN(Cc2c(O)ccc3ccccc23)CC1 (stereo not drawn) | -95* | -14 | 0 | 0
O=C(CCc1nc2ccccc2[nH]1)Nc1ccc2c(c1)OCO2 | -198* | 2 | -6 | -19
CCN1C(=O)[C@H]2[C@@H](c3ccc(OC)cc3)N[C@]3(CCCN(Cc4ccc(F)cc4)C3=O)[C@H]2C1=O | -12 | -20 | / | /
COc1ccc(CN2CCOCCOCCN(Cc3ccc(OC)cc3)CCOCCOCC2)cc1 | -74* | -12 | -2 | -6
CCOC(=O)c1cc2c(ccn2C)n1Cc1ccccc1C | -8 | -27 | 17 | -5
COc1nc(OC)nc(N2CCC(C(=O)NCc3ccco3)CC2)n1 | -4 | -7 | -4 | 4
CCOC(=O)c1cc2c(ccn2C)n1Cc1ccccc1Cl | -89* | / | 11 | 4
Cn1c2ccccc2c2ncn(Cc3ccco3)c(=O)c21 | 2 | -22 | -3 | 1
SMILES | KCNH2 3.1 inh | hERG WT inh | TRPV1 ag | TRPV1 PAM
CCc1ccc(NC(=O)[C@@H](NC(=O)[C@@H]2Cc3ccccc3CN2)C(C)CC)cc1 (stereo partly drawn) | -16 | -18 | 4 | -8
CCOC(=O)C1=C(C)N=C2SC(C)C(=O)N2C1c1ccccc1 (stereo not drawn) | -94* | -9 | 4 | -2
COC(=O)c1cc(S(=O)(=O)N(C)C2CCCCC2)c[nH]1 | -120* | 13 | 22 | -11
Clc1ncccc1-c1nnn(-c2ccccc2Br)n1 | 13 | 1 | 13 | 6
CCCC[C@]12Cc3cc(C#N)ccc3C(O1)c1c(c3cc(F)ccc3oc1=O)O2 | / | / | i | i
COc1ccccc1OCC(=O)Nc1cc(S(=O)(=O)N2CCOCC2)ccc1N1CCCCC1 | -16 | -7 | / | /
